Assay outcomes from PubChem BioAssay.
KB-3-1 tox – kills parental KB-3-1 adenocarcinoma cells; Potency, µM (highest dose often 46.1 µM), actives largely listed as cytotoxic; hit rate 1.4% among 400,000; AID 1347075; KB-3-1 viability, CellTiter-Glo ATP luminescence, 72 h; further: nearly all actives have a fitted effect of over 60% in size
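Using CellTiter-Glo luminescence, growth of non-resistant KB-3-1 adenocarcinoma cells is assessed 72 h after pin-tool compound addition at 37 °C. Normalized responses across the concentration series yield fitted curves.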
HT1080 IDH1KD tx – toxicity to HT-1080 IDH1 knockdown cells (counter line); HT-1080 IDH1 knockdown viability, ATP luminescence, 48 h; Potency, µM (highest dose often 46.1 µM), most hits filed as cytotoxic; hit rate 2% among 360,000; AID 686971
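% activity derives from luminescence (CellTiter-Glo), normalised to DMSO and no-cell wells. HT-1080-IDH1KD cells, 750/well, had 48 h compound exposure at 37 °C.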
S2 tox – cell viability loss in ATXN counter-screen | hit rate 0.49% among 400,000 | S2 cells (HEK-293 line with an ATXN2-luciferase reporter) viability, CellTiter-Fluor protease fluorescence, 24 h | Potency, µM (titrated, usually from 56.7 µM), hits mostly cytotoxic | AID 651635; further: nearly all actives have a fitted effect of over 40% in size
ATXN2 expr inh – inhibitors of ATXN2 expression. hit rate 0.72% among 360,000. AID 1745845. HEK-293 ATXN2-luciferase reporter, luminescence, 24 h. Potency, µM (doses to about 57 µM), hits mostly inhibitors; further: nearly all actives have a fitted effect of over 55% in size
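ATXN2-luciferase reporter cells (luciferase flanked by upstream and downstream ATXN2 gene portions) were treated 24 h at 37 °C with compounds at up to 57 uM. SteadyGlo luminescence gave expression; GF-AFC fluorescence gave viability.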
HT1080-NT tox – kills 2HG-producing HT-1080-NT fibrosarcoma cells | hit rate 1.6% among 360,000 | AID 686970 | Potency, µM (highest dose often 46.1 µM), most hits filed as cytotoxic | HT-1080-NT fibrosarcoma viability, CellTiter-Glo ATP luminescence, 48 h;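 further: NT is the 2HG producing partner of a matched IDH1 knockdown line; nearly all actives have a fitted effect of over 55% in size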
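Toxicity toward the 2HG-producing NT line was scored as %Activity, normalised to DMSO and no-cell wells, from CellTiter-Glo luminescence after 48 hours' treatment.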
KB-V1 MDR tox – KB-V1 MDR subline cytotoxicity | KB-V1 MDR cells viability, CellTiter-Glo, 72 h | Potency, µM (highest dose often 46.1 µM), actives largely listed as cytotoxic | hit rate 3.4% among 400,000 | AID 1347076; further: nearly all actives have a fitted effect of over 60% in size
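Luminescent ATP read-out (CellTiter-Glo, 10 min) measures survival of drug-selected KB-V1 MDR cells after 72 h, 37 degrees C compound exposure. Medium: phenol-red-free DMEM, 10% FBS. Values from fitted concentration-response curves.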
Hits are given with their value. In the library only some 6.2% were active in any assay of this set; here they are far more common. The call rests on the fitted dose curve; in most records, active means well fitted curve in the direction sought with a large enough effect; inconclusive means small, poorly fitted or top-dose-only effect, or another doubt; inactive means no such curve, though single readings can be large; an effect the other way counts as inactive or inconclusive.

For Cc1ccc(OCc2cc(C(=O)NC3CCCCC3)no2)cn1 the results were KB-3-1 tox inconclusive, HT1080 IDH1KD tx 15µM, S2 tox inactive, HT1080-NT tox inconclusive and KB-V1 MDR tox inconclusive.
For CCSc1nnc(NC(=O)NC(C)(C(F)(F)F)C(F)(F)F)s1 the results were KB-3-1 tox inactive, HT1080 IDH1KD tx inconclusive, S2 tox inactive, ATXN2 expr inh inactive, HT1080-NT tox inconclusive and KB-V1 MDR tox inactive.
For COc1cc(/C=N/NC(=O)c2cccc(N3CCCC3=O)c2)ccc1O the results were KB-3-1 tox inactive, HT1080 IDH1KD tx inactive, S2 tox inactive, ATXN2 expr inh inactive, HT1080-NT tox inactive and KB-V1 MDR tox inactive.
Cc1c(C(=O)NCC2COc3ccccc3O2)oc2ccc(S(=O)(=O)N3CCOCC3)cc12 (stereo not drawn) was read as KB-3-1 tox inconclusive, HT1080 IDH1KD tx inactive, S2 tox inconclusive, ATXN2 expr inh inactive, HT1080-NT tox inactive and KB-V1 MDR tox 2.31µM.
COc1ccc(Nc2cc(C(=O)NCCCN(C)C3CCCCC3)c3ccccc3n2)c(OC)c1 was read as KB-3-1 tox inactive, S2 tox 32µM, ATXN2 expr inh inactive and KB-V1 MDR tox inactive.
`COCC(C)n1c(C)cc(C(=O)COC(=O)c2cnc(Cl)c(Cl)c2)c1C` (stereo not drawn) gave KB-3-1 tox inactive, HT1080 IDH1KD tx inactive, S2 tox inconclusive, ATXN2 expr inh inactive, HT1080-NT tox inactive and KB-V1 MDR tox inconclusive.
Cc1c(C(=O)N2CCCC2)sc2ncnc(NCCN(C)C)c12 was read as S2 tox inactive.
CCOc1cc(C(=O)OCC(=O)Nc2c(C)cccc2C)ccc1OCC(=O)N1CCOCC1 was read as KB-3-1 tox inactive, HT1080 IDH1KD tx inactive, S2 tox inactive, HT1080-NT tox inactive and KB-V1 MDR tox inactive.
For CO[C@H]1C[C@H](O[C@H]2[C@H](C)[C@@H](O[C@@H]3O[C@H](C)C[C@H](N(C)C)[C@H]3OC(C)=O)[C@@H](C)C[C@]3(CO3)C(=O)[C@H](C)[C@@H](OC(C)=O)[C@@H](C)[C@@H](C)OC(=O)[C@@H]2C)O[C@@H](C)[C@@H]1OC(C)=O the results were S2 tox inactive.
`Cc1c(C(=O)N2CCCCCC2)c(S(=O)(=O)Nc2cccc(C#N)c2)c(C)n1C` gave KB-3-1 tox inactive, S2 tox inactive, ATXN2 expr inh inactive and KB-V1 MDR tox inactive.
For CCn1c(CCC(=O)Nc2nc3c(s2)CCCC3)nc2cc(S(=O)(=O)N(C)C)ccc21 the results were KB-3-1 tox inactive, HT1080 IDH1KD tx inactive, S2 tox inactive, ATXN2 expr inh inconclusive, HT1080-NT tox inactive and KB-V1 MDR tox 23µM.
For Cc1ccc(/C=N/NC(=O)c2ccncc2)s1 the results were KB-3-1 tox inactive, HT1080 IDH1KD tx inactive, S2 tox inactive, ATXN2 expr inh inactive, HT1080-NT tox inactive and KB-V1 MDR tox inactive.
For COc1ccc(CN2CCCC(n3cc(C(=O)N4CCCCC4)nn3)C2)c(OC)c1C (stereo not drawn) the results were S2 tox inactive.
Screening CCOC(=O)C1(CCOc2ccccc2)CCN(Cc2ccc3c(c2)OCCO3)CC1 returned KB-3-1 tox inactive, HT1080 IDH1KD tx inconclusive, S2 tox inactive, ATXN2 expr inh inactive, HT1080-NT tox 18µM and KB-V1 MDR tox inactive.
For CCc1cc(-c2n[nH]c(=S)n2-c2ccccc2C)cs1 the results were KB-3-1 tox inactive, HT1080 IDH1KD tx inconclusive, S2 tox inactive, ATXN2 expr inh inactive, HT1080-NT tox 11µM and KB-V1 MDR tox 18µM.
O=S(=O)(Nc1ccc(C(O)(C(F)(F)F)C(F)(F)F)cc1)c1ccc(Cl)c2nonc12 was read as KB-3-1 tox inconclusive, HT1080 IDH1KD tx 15µM, ATXN2 expr inh 18µM, HT1080-NT tox 21µM and KB-V1 MDR tox inconclusive.
`CCc1nnc(NC(=O)c2nc(SC)ncc2Cl)s1` gave KB-3-1 tox inactive, S2 tox inactive, ATXN2 expr inh inactive and KB-V1 MDR tox inactive.
`O=c1[nH]c(=O)n(Cc2ccco2)c2c1C(C(F)(F)F)(C(F)(F)F)N=C(CCc1ccccc1)N2` gave KB-3-1 tox inactive, HT1080 IDH1KD tx 10µM, S2 tox inconclusive, ATXN2 expr inh inactive, HT1080-NT tox inconclusive and KB-V1 MDR tox inactive.
Cc1ccc(NS(=O)(=O)c2ccc(-c3cnc(C4CC4)o3)cc2)cc1N(C)C was read as KB-3-1 tox inactive, S2 tox inactive, ATXN2 expr inh inconclusive and KB-V1 MDR tox inactive.
CC(C)CC(=O)NC(c1ccccc1Cl)c1c(O)ccc2ccccc12 (stereo not drawn) was read as KB-3-1 tox inconclusive, HT1080 IDH1KD tx inconclusive, S2 tox inconclusive, ATXN2 expr inh inconclusive, HT1080-NT tox inactive and KB-V1 MDR tox 21µM.
Screening c1ccc(C2=NN(c3ccccc3)CC2)cc1 returned KB-3-1 tox inactive, HT1080 IDH1KD tx inactive, HT1080-NT tox inactive and KB-V1 MDR tox inactive.
`CCCc1cc2c(=O)c(-c3ccc4c(c3)OCCO4)coc2cc1OS(C)(=O)=O` gave KB-3-1 tox inconclusive, HT1080 IDH1KD tx inactive, S2 tox inactive, ATXN2 expr inh inactive, HT1080-NT tox inactive and KB-V1 MDR tox 10.3µM.
For O=C(CCc1ccccc1)NC(NC(=S)Nc1ccc(Br)cc1)C(Cl)(Cl)Cl (stereo not drawn) the results were KB-3-1 tox inactive, HT1080 IDH1KD tx inconclusive, S2 tox inactive, ATXN2 expr inh inconclusive, HT1080-NT tox 18µM and KB-V1 MDR tox inactive.
Screening Cc1ccc(S(=O)(=O)N2[C@@H](Cc3ccccc3)CO[C@H]2CC(=O)c2ccc(F)cc2)cc1 returned KB-3-1 tox inactive, HT1080 IDH1KD tx inactive, HT1080-NT tox inactive and KB-V1 MDR tox inconclusive.
For CC(C)(CC(=O)NCc1ccc(Cl)cc1Cl)CC1=NS(=O)(=O)c2ccccc2N1 the results were KB-3-1 tox inconclusive, S2 tox inactive, ATXN2 expr inh 25µM and KB-V1 MDR tox inconclusive.
`Cn1c(=O)c2c(-c3ccc(Cl)cc3)ccnc2n(C)c1=O` gave KB-3-1 tox inactive, S2 tox inactive, ATXN2 expr inh inactive and KB-V1 MDR tox inactive.
For COC(=O)c1ccccc1-c1cc(C)cc2c1OC(CNC(=O)c1cc(C)on1)C2 (stereo not drawn) the results were S2 tox inactive.
